Over roughly 33,000 sequences, “E-score (-0.5 to 0.5)” has its median near -0.032; the highest 2% begin near 0.36. The list comes from a sample in which the highest values are over-represented; it also holds similar and randomly drawn sequences.
What follows are sequences tested against T1, Sko1 (UniProt Q02100) (assay: PBM E-score (8-mer binding enrichment) (E-score (-0.5 to 0.5)); higher = stronger / more preferred TF binding). Conditions: protein concentration: 200 nM; construct: GST-full length.
T1 sequence: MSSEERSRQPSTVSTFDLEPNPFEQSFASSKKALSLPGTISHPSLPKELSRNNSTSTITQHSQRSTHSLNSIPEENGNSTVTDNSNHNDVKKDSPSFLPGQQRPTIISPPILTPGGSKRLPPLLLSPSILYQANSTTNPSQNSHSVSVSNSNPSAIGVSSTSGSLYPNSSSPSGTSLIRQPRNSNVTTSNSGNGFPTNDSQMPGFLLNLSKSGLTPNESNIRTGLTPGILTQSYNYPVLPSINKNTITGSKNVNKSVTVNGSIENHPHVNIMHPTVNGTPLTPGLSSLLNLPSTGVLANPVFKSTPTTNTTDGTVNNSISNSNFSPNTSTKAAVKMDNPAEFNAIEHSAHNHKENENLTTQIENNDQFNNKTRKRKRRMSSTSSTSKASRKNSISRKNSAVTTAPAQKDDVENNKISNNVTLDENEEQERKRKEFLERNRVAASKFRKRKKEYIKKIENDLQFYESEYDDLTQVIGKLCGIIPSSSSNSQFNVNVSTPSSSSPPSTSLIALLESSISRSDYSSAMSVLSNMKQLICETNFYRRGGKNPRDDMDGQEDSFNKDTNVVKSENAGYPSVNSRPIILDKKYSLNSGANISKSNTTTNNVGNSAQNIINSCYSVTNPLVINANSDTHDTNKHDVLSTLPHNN
Procedure: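 Universal 'all 10-mer' protein binding microarrays (Agilent AMADID 015681) probed with GST-tagged S. cerevisiae TFs (full-length or DBD) made by in vitro transcription/translation (PURExpress), about 100-200 nM. Bound TF was detected with fluorescent anti-GST. Each ungapped 8-mer (which stands for itself and its reverse complement) is scored by the PBM enrichment score (E-score), a modified Wilcoxon-Mann-Whitney statistic from -0.5 to +0.5, computed with the Universal PBM Analysis Suite. Scale: above 0.35 generally sequence-specific binding.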

Sequence | PBM E-score
CTGGCGCC | -0.181
GCAAACCA | -0.0509
CACTGGGC | -0.304
CCACACAG | -0.208
ACGATGTA | 0.226
ACACGCAT | 0.219
AAGCGTAA | 0.241
CTTGACGC | 0.262
ATGATGCC | 0.244
AAAGACTA | 0.026
GCGATTAC | 0.144
GATTACGC | 0.425
AACTCACA | 0.0634
AGCTCAAA | 0.0839
CTATGTCA | 0.338
ACGTAACA | 0.464
GCGACGCA | 0.128
CGCTCTCA | -0.0854
CGTACGCC | 0.218
ACGTACAC | 0.444
ACCCTGAT | -0.0969
AACGCAAT | 0.38
ACGCGTCC | 0.0182
CATAATAG | 0.116
AAAGAACT | -0.0725

Sequence | PBM E-score
ATAACGCG | 0.184
ATACGCAC | 0.389
AGCGCTGC | -0.167
ATGGTTGA | -0.0732
AATGACAC | 0.258
CGTCACCC | 0.409
CACTGTCG | -0.11
ACGCAATG | 0.399
ACACGTGC | 0.346
GGGACATA | -0.139
CGCTAAAA | -0.102
CTAACCAG | -0.0782
AAGGATGG | 0.00772
CTGTACCC | -0.24
GTCATGAC | 0.392
AACGAGTG | 0.0243
CCATTACC | -0.148
AATCCAAT | 0.0698
AACGCACA | 0.161
ACGTCACA | 0.481
GGCGTAAC | 0.0903
CAAGTACC | -0.0542
CACACAAA | 0.114
ATGGCTCC | -0.249
GTGTCGTA | 0.312

Sequence | PBM E-score
AAACGTGA | 0.308
GCGCGTCC | -0.15
GTCGTAGA | 0.166
AATACGCA | 0.407
AGGTAGTG | -0.0666
CTACGGAA | 0.157
ACACGTCG | 0.335
GCGTACAC | 0.213
CCGTCTTA | 0.00816
CACGTCGG | 0.183
ACGCAGCC | 0.0962
ACGCCAAA | 0.0451
AGTGTGGG | -0.197
CGACGTAA | 0.472
ACGCAAGC | 0.327
CATATGAG | -0.0409
CCCAATAC | 0.0194
GCGTCAAA | 0.274
GGTCGTTA | -0.0165
ACTTTACG | 0.379
TAACGTGA | 0.274
CCGACGTC | 0.309
GACACGGA | -0.224
AACGTAGC | 0.349
TGACATCA | 0.466

Sequence | PBM E-score
CAACGTCA | 0.47
AAACGCAA | 0.335
TCATAGAA | 0.219
AACACGTT | 0.313
AGCGAAAC | 0.163
GACATCAA | 0.275
GCGTCATA | 0.481
TTTGCAAA | 0.0584
ACGTGCGC | 0.381
ACGTCAGC | 0.48
AAGCACGT | 0.389
CGTAATAC | 0.451
CCGGATTC | -0.0976
CTGATGTC | 0.173
GCGTAGGA | 0.0517
AAGACTGT | -0.142
ATGGACAC | 0.0118
GGACCGCC | -0.415
AAGTAAAT | 0.139
CACGTTAA | 0.244
TATCGCCA | 0.0834
ACCATTAG | 0.0481
ACAACGAA | 0.0922
CCGTAGAA | -0.14
ATGTCACA | 0.324

Sequence | PBM E-score
GGTGACGA | 0.422
ACGTACCA | 0.444
GCGTATCA | 0.131
CAGGCCCC | -0.271
CGGGATAA | 0.0877
GTGAGGTA | 0.0525
GGCGTACC | -0.0685
CAATAGCA | -0.132
CGCGTCAA | 0.34
AGTGACAC | 0.191
CGACGTTC | -0.0745
CTTCGAAG | -0.208
TACGAATA | 0.383
TGGTCACA | 0.0263
GGTAACGA | 0.0123
CGGACGTC | 0.292
CGTAACTA | 0.381
ACCACGAC | 0.128
CCGCTGAG | -0.29
ACCTTCGT | 0.0282
GCGACGAA | 0.0338
ATGTCAAG | 0.187
TCGTACAA | 0.206
GTAACGTA | 0.421
AAAGCGGT | -0.0789

Sequence | PBM E-score
GCGTCGAC | 0.0596
ACGGCTCG | -0.0111
TAGTTCAA | 0.0959
CACGTGTA | 0.399
TCGTATCA | 0.241
AATTCGTA | 0.386
TAATTCTA | 0.227
CGTAATGA | 0.461
CACGCACC | 0.115
CCCATCGC | -0.232
CGTATACC | 0.132
ACCCATAA | -0.118
ATGATTCC | 0.169
CAACAGTA | -0.0581
CTTCTACC | -0.3
CAAACGTA | 0.416
ACGTCGTG | 0.361
ATACGTGC | 0.406
GTTTTCTA | 0.201
GCCGTAAA | 0.107
ATGCACTG | -0.0475
CACTATCC | -0.124
GATTGGTA | -0.054
CTAACGAA | 0.0318
ACATCTAG | -0.0627

Sequence | PBM E-score
TACACTAA | -0.0348
GACGTACA | 0.446
AAGTATCT | 0.0671
CGCTGTGC | -0.202
AGGTTTAT | 0.0336
AGACGTTC | 0.125
CCGAGATC | -0.237
AAACGCAT | 0.0801
GGCGTAGA | 0.118
AGTCATCC | -0.0488
TAATATTA | 0.362
GCGTTGTA | 0.057
CTGTCATC | 0.0473
GCGTAACC | 0.328
AGATGGTC | -0.139
CTTACGAA | 0.275
GGCCTCAC | -0.0829
CCCCGTAG | -0.2
ATACGCCC | -0.0909
CCTGTTCG | -0.0292
CACTGATG | 0.0771
ATAGCCTA | -0.0632

Reference: the supplement of paper PMC3334620
